Source: PubChem BioAssay (NCI)
This is part of a sample that, as a whole, favours compounds with a hit. Of some 83,000 tested, about 20% had one in any assay.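 Compound tested at a single concentration for 48 hours in 96-well plates; a percent growth value below 10 was scored as active.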 A number with no mark means an inactive call. The source made the active and inactive calls.

Assays:
Assay in all cases: NCI-60 one-dose screen, 48 h (100 = growth as untreated, 0 = no growth, -100 = all killed)
SR leukemia = conditions: 10 µM unless noted
RPMI-8226 leukemia = conditions: 10 µM unless noted
OVCAR-8 ovarian = conditions: 10 µM unless noted
OVCAR-5 ovarian = conditions: 10 µM unless noted
OVCAR-4 ovarian = conditions: 10 µM unless noted
SK-OV-3 ovarian = conditions: 10 µM unless noted
IGROV1 ovarian = conditions: 10 µM unless noted
OVCAR-3 ovarian = conditions: 10 µM unless noted
HS 578T breast = conditions: 10 µM
T-47D breast = conditions: 10 µM unless noted
BT-549 breast = conditions: 10 µM unless noted
MDA-MB-435 melanoma = conditions: 10 µM unless noted
SW-620 colon = conditions: 10 µM unless noted
MCF7 breast = conditions: 10 µM unless noted
HCT-116 colon = conditions: 10 µM unless noted
HCC-2998 colon = conditions: 10 µM unless noted
KM12 colon = conditions: 10 µM unless noted
NCI/ADR-RES ovarian = conditions: 10 µM unless noted

| SMILES | growth (SR leukemia) | growth (RPMI-8226 leukemia) | growth (OVCAR-8 ovarian) | growth (OVCAR-5 ovarian) | growth (OVCAR-4 ovarian) | growth (SK-OV-3 ovarian) | growth (IGROV1 ovarian) | growth (OVCAR-3 ovarian) | growth (HS 578T breast) | growth (T-47D breast) | growth (BT-549 breast) | growth (MDA-MB-435 melanoma) | growth (SW-620 colon) | growth (MCF7 breast) | growth (HCT-116 colon) | growth (HCC-2998 colon) | growth (KM12 colon) | growth (NCI/ADR-RES ovarian) |
| --- | --- | --- | --- | --- | --- | --- | --- | --- | --- | --- | --- | --- | --- | --- | --- | --- | --- | --- |
| COc1ccc(C2=NN(C=O)C(c3ccc(OS(=O)(=O)c4ccc(C)cc4)c(OC)c3)C2)cc1 (stereo unspecified) | 23.5% | 40.3% | 59.6% | 89.9% | 40.5% | 84.3% | 79.1% | 60.8% | 60.1% | 40.3% | 46.4% | 14.1% | 48.3% | 40.2% | 45.8% | 74.1% | 54.5% |  |
| COc1cc(C)cc2oc3oc(=O)c(-c4csc(-c5cc6ccccc6oc5=O)n4)cc3c(=O)c12 | 113% | 109% | 103% | 109% | 106% | 120% | 117% | 116% | 120% |  | 107% | 105% | 105% | 101% |  | 106% | 107% | 105% |
| Cc1ccc(Nc2nc(NCCO)c3ccccc3n2)cc1C | 19% | 19.7% | 9.74% (active) | 25.6% | 50.6% | -0.684% (active) | 20.2% | -9.61% (active) | 36.1% | 55.9% | 37.7% | -35.8% (active) | 13.5% | 24.4% | 16.5% | 11.6% | 9.68% (active) |  |
| Oc1c(-c2cc(C(F)(F)F)[nH]n2)cc(Cl)c(OCc2ccc(Cl)cc2)c1-c1ccc(Cl)c(C(F)(F)F)c1 | 15.2% | -27.9% (active) | 9.67% (active) | 30.3% | 19% | 6.29% (active) | 19.8% | 10.5% | 5.31% (active) |  | -11.9% (active) | -16.9% (active) | 8.41% (active) | 2.3% (active) | -23.8% (active) | 12.7% | 1.97% (active) | 9.38% (active) |
| C#CC[C@@H]1C[C@]2(C)[C@H]3CC=C4[C@H]5[C@@H](C)[C@H](C)CC[C@]5(C(=O)NCCCN5CCN(CCCN)CC5)CC[C@@]4(C)[C@]3(C)CC[C@H]2C(C)(C)[C@H]1OC(C)=O | -5.62% (active) | -52.1% (active) | -58.3% (active) | 29.4% | -17.5% (active) | 115% | -60.5% (active) | -73.7% (active) | -25.3% (active) |  | -3.81% (active) | -74.2% (active) | -51% (active) | -75.8% (active) |  | -34.1% (active) | 1.28% (active) | 61.7% |
| C=C(CN1CC=CCC1)[C@@H]1CC[C@]2(C(=O)OC)CC[C@]3(C)[C@H](CC[C@@H]4[C@@]5(C)CC[C@H](OC(C)=O)C(C)(C)[C@@H]5CC[C@]43C)[C@@H]12 | 69.4% | 50% | 103% | 118% | 91.3% | 103% | 91.8% | 92.5% | 109% |  | 85.6% | 90.7% | 102% | 88.2% | 86.7% | 108% | 78.6% | 107% |
| Fc1[nH]nc2ccc([C@@H]3Nc4ccc5[nH]ncc5c4[C@H]4C5CCC(C5)[C@@H]34)cc12 (stereo partly specified) | 42% | 18.2% | 40% | 54.3% | 54.6% | 39.7% | 43.1% | 1.83% (active) | 34.8% |  | 53.2% | -42.5% (active) | 23.9% | 21.2% | 21% | 58.2% | 20.7% | 15.2% |
| COc1cc(C(=O)/C=C/c2cn(-c3ccccc3)nc2-c2cccc(Nc3ccnc4cc(Cl)ccc34)c2)cc(OC)c1OC | 3.48% (active) | 47.2% | 78.5% | 112% | 127% | 115% | 93.2% | 132% | 102% | 95.4% | 93.3% | 66.9% | 99.1% | 71.2% | 68.1% | 108% | 93.5% |  |
| O=C(/C=C/c1ccccc1)C(Br)C(Br)c1ccccc1 (stereo unspecified) | -28% (active) | -42.2% (active) | -20.7% (active) | 38.3% | 13% | 86.1% | -45.5% (active) | -31.1% (active) | 100% | -36.6% (active) | -60.8% (active) | -68.7% (active) | -53.1% (active) | -48.3% (active) | -94.2% (active) | 51.8% | 8.19% (active) |  |
